NADH coupling – inhibitors of PK/LDH coupling enzymes, profiling panel, artefact control, biochemical, MLSMR library. 65,000 tested, 0.02% active. AID 774, 2007. coupled PK/LDH NADH assays, four targets. IC50, µM (top dose mostly 10 µM), for the others: at the top dose inhibition;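 active means single-dose screening hits from any of four coupled enzyme assays that gave an IC50 when retested across doses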;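 further: the DPM-DC format reads NADH fluorescence rather than 340 nm absorbance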
DPM-DC inhibit – S. pneumoniae DPM-DC inhibitors, primary screen, biochemical, PK/LDH-coupled NADH fluorescence | diphosphomevalonate decarboxylase (Streptococcus pneumoniae D39) | purified DPM-DC | calls only at 10 µM | 65,000 tested, 0.49% active | AID 556, 2006;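 active means the 320 compounds with the highest percent inhibition in the single-dose primary screen, excluding strongly autofluorescent ones, cut at about 32% in these data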;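 further: kinetic rate of NADH fluorescence loss reporting ADP formed by the decarboxylase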
MK inhibit – S. pneumoniae MK inhibitors, primary screen, biochemical, PK/LDH-coupled NADH absorbance; purified MK, PK/LDH-coupled NADH absorbance 340 nm; inhibition, % at 10 µM; 65,000 tested, 0.48% active; AID 555, 2006;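 active means ranked among the strongest by inhibition in the single 10 µM screen, a fixed top-ranked set picked for dose follow-up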
Abs 340nm – compound light absorbance at 340 nm, profiling panel, artefact control, biochemical, MLSMR library, data from PS, PMK, MK assays | compound absorbance at 340 nm, fold over control | fold change at 10 µM | 65,000 tested, under 10 active | AID 708, 2007;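 active means at 10 µM dose, initial 340 nm absorbance at least 2 fold that of control wells; inactive means change under 2 fold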;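 further: initial absorbance extrapolated from kinetic A340 decline of NADH oxidation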
PMK inhibit – S. pneumoniae PMK inhibitors, primary screen, biochemical, mevalonate pathway, pilot trial included; purified PMK, PK/LDH-coupled NADH absorbance 340 nm; inhibition, % at 10 µM; 65,000 tested, 0.49% active; AID 539, 2006;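 active means top-ranked compounds by inhibition in the single 10 µM screen, taking a fixed number of the strongest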;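 further: 0% = full reaction with DMSO carrier and 100% = background rate without enzyme reaction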
Fluor 339 460 – intrinsic fluorescence of library compounds, ex339/em460 – biochemical, MLSMR library, data from DPM-DC assay, artefact control, profiling panel. compound autofluorescence, ex339/em460 nm, NADH buffer; stronger effect = higher value; 1 = no-compound wells, NADH background. fluorescence fold increase at 10 µM. 65,000 tested, 5.5% active;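 active means at 10 µM, mean starting fluorescence two-fold or more over control wells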;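 further: signal is the first read of a kinetic run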
Starred values were filed as active, the others as inactive; i = inactive; nt = no result given. This is a sample that favours compounds with a hit; in the whole collection about 6.5% have one here.

SMILES | NADH coupling | DPM-DC inhibit | MK inhibit | Abs 340nm | PMK inhibit | Fluor 339 460
O=C1NC(=O)C(Cc2cccs2)C(=O)N1 | 1% | i | 1 | 1 | 2 | 1.1
CCC(C)NC(=O)c1c(N)n(Cc2ccc3c(c2)OCO3)c2nc3ccccc3nc12 (stereo not given) | 7% | nt | 14 | 1 | 0 | 4*
CN1CC=C2C(C#N)=C(N)C(C#N)(C#N)C(c3ccncc3)C2C1 (stereo not given) | 4% | i | 0 | 1.1 | 0 | 2*
Cc1ccc(CN2C(=O)NC(=O)C3(Cc4c(nc5ccccn5c4=O)N4CCCCCC43)C2=O)cc1 (stereo not given) | 4% | i | 3 | 1 | 9 | 1.7
CN1CSC(=S)N(C)C1 | 4% | i | 10 | 1.1 | 1 | 1.1
CCC(=NCC1CCCO1)c1c(O)n(-c2ccccc2)c(=O)[nH]c1=O (stereo not given) | 5% | i | 8 | 1 | 8 | 1.1
CCCCC1(CN2CCCC2=O)C(=O)NC(=O)NC1=O | 0% | i | 1 | 1 | 0 | 1.1
O=C(CN1CCOCC1)c1ccc2cc[nH]c2c1 | 4% | nt | 0 | 1.1 | 8 | 2.1*
CC[C@@H](CO)NC(=O)[C@@H]1C=C2c3cccc4c3c(cn4C)C[C@H]2N(C)C1 | 4% | nt | 7 | 1 | 3 | 2.5*
O=C(Cn1c(=O)c(C(F)(F)F)nc2ccccc21)N1CCC2(CC1)OCCO2 | 12% | i | 0 | 1.1 | 15 | 2*
Cc1ccc2c(c1)CC1(CN2C)C(=O)NC(=O)N(c2ccc(C)c(C)c2)C1=O (stereo not given) | 0% | i | 1 | 1 | 0 | 1.1
COc1ccc(CN2CCN(c3ccccc3)CC2)c(C)c1C | 24% | i | 50* | 1.1 | 23 | 1.1
Clc1cccc(CN2CCCCC2c2cccnc2)c1 (stereo not given) | 2% | i | 4 | 1 | 1 | 1.1

Bioassay records from PubChem BioAssay.
